Screening data from PubChem BioAssay.
Shiga toxin inh: blocks Shiga toxin action in Vero cells; Vero cells, Shiga toxin protein synthesis inhibition reporter; inhibition, % at 38.7 µM; 290,000 compounds, 9.2% hits; AID 2315; in the data active = inhibition mostly above about 28%, no sharp cut-off; inactive = mostly below about 43%
Sm TGR inh: inhibitors of Schistosoma mansoni thioredoxin glutathione reductase; purified TGR, DTNB reduction, TNB absorbance 405 nm; Potency, µM (highest dose often 114 µM), hits mostly inhibitors; 360,000 compounds, 3% hits; Q962Y6; note: nearly all actives have a fitted effect of over 60% in size
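First, TGR (20 nM dispensed) and NADPH were mixed with compound. Second, a 15 min room-temperature incubation followed. Third, further NADPH and then DTNB were added to start the reaction. Finally, TNB absorbance was monitored kinetically.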
NS1 inh: inhibitors of influenza NS1 protein function; 270,000 compounds, 0.4% hits; Potency, µM (highest dose often 46.1 µM); AID 2326; calls by dose curve; note: actives are rising curves; nearly all actives have a fitted effect of over 50% in size
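Read-out: OD600 growth recovery of NS1-expressing budding yeast. Cells grown overnight at 30C in -URA glucose medium, washed, resuspended and diluted 1:100 in 2% galactose assay medium, pH 6.0. Same strain lacking NS1 served as positive control.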
CHX counter: affects cycloheximide protein synthesis inhibition readout, counter-screen | 300,000 compounds, 12% hits | max response, % | cell reporter, cycloheximide protein synthesis inhibition counterscreen; in the data active = max response mostly above about 13%, no sharp cut-off; inactive = mostly below about 14%; note: read at 38.3 µM for the half of the compounds with a filed dose
Pf growth 48h: P. falciparum growth inhibition at 48 hours (one generation); P. falciparum luciferase growth in erythrocytes, 48 h; Potency, µM (titrated, usually from 28.7 µM), most hits filed as inhibitors; 310,000 compounds, 5.9% hits; AID 504832
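Here the parasites carry a stable luciferase gene and grow inside erythrocytes in Albumax-based RPMI medium with compound for one erythrocytic cycle. Activity is scored as loss of luminescent signal.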
Pf growth 96h: P. falciparum growth inhibition at 96 hour, primary screen for plastid delayed-death inhibitors. P. falciparum luciferase reporter growth, 96 h. Potency, µM (series often up to 28.7 µM), usual class: inhibitors. 320,000 compounds, 6.9% hits
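Parasite growth measured via integrated firefly luciferase reporter in P. falciparum. Infected erythrocytes at 2% hematocrit, 0.05% parasitemia final were treated 96 hours at 37 C under 5% CO2, and luminescence was read.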
Of the large screens only hits and unclear results are named; the others gave an inactive call. Rows were chosen to be rich in hits. Some 21% of all compounds tested hit in one or more screens of this group. Unless noted, calls come from the whole dose curve; as a rule, active = well fitted curve in the direction sought with a large enough effect; inconclusive = small, poorly fitted or top-dose-only effect, or another doubt; inactive = no such curve, though single readings can be large; an effect the other way counts as inactive or inconclusive.

CC(O)CNC(=O)C1CCN(Cc2ccc(OCc3ccccc3)cc2)CC1 (centres undefined)	Shiga toxin inh 129.9, CHX counter 36.8
C/C(=N\NC(=O)c1cccnc1)c1ccc(Br)cc1	CHX counter 15.7
COc1cccc(CNC(=O)Cn2ncn3nc(-c4cccs4)cc3c2=O)c1OC	none (no result: Shiga toxin inh, NS1 inh, CHX counter, Pf growth 48h, Pf growth 96h)
COc1ccc(NC(=O)c2csc3c2CCCC3)cc1	Shiga toxin inh 72, CHX counter 51
CN(C)CCCN(C(=O)c1ccc2c(c1)OCCO2)c1nc2cc3c(cc2s1)OCO3	Pf growth 96h inconclusive
CCc1nnc(NC(=O)c2ccc3c(c2)C(=O)N(C(C)(C)C)C3=O)s1	Sm TGR inh inconclusive, CHX counter 17
CCOc1ccccc1CN1CCN(Cc2nc3c(s2)CCCC3)CC1CCO (centres undefined)	Sm TGR inh inconclusive, Pf growth 48h inconclusive
CCOc1ccc(CNc2cccc(SC)c2)cc1	Pf growth 48h inconclusive
CCN1CCN(C(c2ccccn2)c2c(NC(=O)c3ccccc3)sc(C)c2C)CC1 (centres undefined)	Pf growth 48h inconclusive, Pf growth 96h 13.1µM
Cc1ccc(NC(=O)NC2=NN(c3ccccc3)C(=O)/C2=C2/CCCN2C)cc1	Shiga toxin inh 90, CHX counter 27
O=C1C2C(C(=O)N1/N=C/c1ccc(N3CCCCC3)o1)C1C=CC2C12CC2 (centres undefined)	Sm TGR inh 4µM, Pf growth 96h inconclusive
Cc1ccc(CC(=O)c2ccc(Cl)cc2)cc1	Shiga toxin inh 67.5, CHX counter 47.2
CCc1nnc2n1N=C(c1ccc(-c3ccc(Cl)cc3Cl)o1)CS2	none (no result: Shiga toxin inh, Sm TGR inh, CHX counter, Pf growth 48h, Pf growth 96h)
COc1cccc(/C=N/Nc2nnc(C)n2N)c1O	none
O=C(Nc1ccc(-c2nc3cc(NC(=O)c4ccc(Cl)cc4)ccc3o2)cc1)c1ccc(Cl)cc1	none (no result: Shiga toxin inh, NS1 inh, CHX counter, Pf growth 48h, Pf growth 96h)
COc1cccc(CNc2nc3nc(C)cc(C)n3n2)c1	CHX counter 11.0 (no result: Pf growth 96h)
Cc1ccc(C)c(S(=O)(=O)N2CCN(C(=O)c3ccccc3Cc3ccccc3)CC2)c1	Pf growth 48h 12µM, Pf growth 96h inconclusive (no result: Shiga toxin inh, NS1 inh, CHX counter)
COc1ccc(CNCc2ccc(OC)c3ccccc23)cc1	Pf growth 96h 2.33µM
CCCn1c(CN2CCN(C(=O)c3ccco3)CC2)nc2c1c(=O)n(C)c(=O)n2C	none
Cc1ccc(CNS(=O)(=O)c2cc3c(cc2C)NC(=O)CO3)cc1	Pf growth 48h inconclusive, Pf growth 96h 4.1µM
NC(=O)c1ccc(Cc2ncc(C(F)(F)F)cc2Cl)s1	Pf growth 96h 5.2µM
CC1=N/C(=C\c2ccc(OC(C)C)cc2)C(=O)N1c1ccc(C(=O)O)cc1	Pf growth 96h inconclusive
Cc1cccc(-n2c(Cc3ccccc3)nnc2SCC(=O)N2CCOCC2)c1	Pf growth 96h 4.15µM (no result: Pf growth 48h)
C=CCC1(CC=C)CCCN1C(=O)c1cc(COc2ccc(C)nc2)on1	Shiga toxin inh 78, CHX counter 21, Pf growth 48h inconclusive
CCOC(=O)c1c(C)[nH]c(C=Nc2ccccc2)c1O	Sm TGR inh 32µM, Pf growth 96h 9.3µM
CCCCC(Sc1nc(C)c(Cc2ccccc2)c(=O)[nH]1)C(=O)O (centres undefined)	NS1 inh inconclusive, Pf growth 48h inconclusive, Pf growth 96h inconclusive
CCOC(=O)c1coc(CNC(=O)c2c(C)oc3c2CCCC3)c1	none
Cn1c(=O)c(Cc2ccccc2)c(O)c2ccccc21	none (no result: Pf growth 96h)
COc1ccccc1CNC(=O)c1ccc(CNc2c(N3CCCC3)c(=O)c2=O)cc1	Pf growth 48h inconclusive, Pf growth 96h 4.7µM
COc1ccc(-n2ncc3c(=O)n(CC(=O)NC(C)C)cnc32)cc1	Pf growth 96h 7.38µM
O=C(c1ccccc1)c1nc2c(n1O)CCCCC2	Shiga toxin inh 44, CHX counter 32 (no result: NS1 inh)
